From the supplement of paper PMC4022240 come the findings set out here.

± gives the standard deviation.

Common to all, as to assay: peptide microarray binding signal (635 nm), min-max normalized on array (fraction of array maximum); higher = stronger binding
Assay [1] concerns the target T1, HaloTag-ATRX ADD domain (163-292).
T1 chain: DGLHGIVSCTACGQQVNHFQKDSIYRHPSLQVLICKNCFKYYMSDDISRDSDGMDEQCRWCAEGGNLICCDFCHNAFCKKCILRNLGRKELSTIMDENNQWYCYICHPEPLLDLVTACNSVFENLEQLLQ
The method in brief: (§1)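 Arrays carried histone 13-mer peptide–cellulose conjugates printed in triplicate on nitrocellulose alongside a Cy3 tracer. After overnight blocking at 4°C, they were incubated for 1 h at 4°C with biotin-labelled HaloTag reader fusions (10 nM to 1 μM) plus streptavidin-Alexa Fluor 647, or with rabbit histone antibodies (1:10,000 to 1:2,000) plus anti-rabbit Alexa 647. Scanning on an Axon GenePix 4000B used 635 nm for signal and 532 nm for misprints. The binding signal reported is each triplicate's mean spot intensity after per-library min-max scaling.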

For assay [2], the target named is HaloTag-ING2 PHD (mouse Ing2 200-280). The method in brief:
as §1

The target of assay [3] is anti-H3K4me3 antibody ab8580. The method in brief:
as §1

Assay [4] addresses anti-H3K9me3 antibody ab8898. The method in brief:
as §1

[5] abbreviates: peptide region: H4 8-19, peptide modifications: H4K8ac H4K12ac H4K16ac, binder concentration: 1:2,000 dilution.
The mark [6] stands for this setting: peptide region: H4 8-19, peptide modifications: H4K8ac H4K12ac, binder concentration: 1:2,000 dilution.
The mark [7] stands for this setting: peptide region: H4 8-19, peptide modifications: H4K8ac H4K12ac, binder concentration: 1:10,000 dilution.
Where [8] appears, read: peptide region: H4 1-13, peptide modifications: H4K5ac H4K12ac, binder concentration: 1:2,000 dilution.
Setting [9] is: peptide region: H4 1-13, peptide modifications: H4K5ac H4K12ac, binder concentration: 1:10,000 dilution.
Where [10] appears, read: peptide region: H4 1-13, peptide modifications: H4R3me2a, binder concentration: 1:2,000 dilution.
The mark [11] stands for this setting: peptide region: H4 1-13, peptide modifications: H4R3me2a, binder concentration: 1:10,000 dilution.
[12] abbreviates: peptide region: H4 1-13, peptide modifications: H4S1ph H4K8ac, binder concentration: 1:2,000 dilution.
Setting [13] is: peptide region: H4 1-13, peptide modifications: H4S1ph H4K8ac, binder concentration: 1:10,000 dilution.
Where [14] appears, read: peptide region: H4 1-13, peptide modifications: H4S1ph H4R3me2a, binder concentration: 1:2,000 dilution.
Setting [15] is: peptide region: H4 1-13, peptide modifications: H4S1ph H4R3me2a, binder concentration: 1:10,000 dilution.
[16] abbreviates: peptide region: H4 1-13, peptide modifications: H4K8ac, binder concentration: 1:2,000 dilution.
Where [17] appears, read: peptide region: H4 1-13, peptide modifications: H4K8ac, binder concentration: 1:10,000 dilution.
Setting [18] is: peptide region: H4 1-13, peptide modifications: H4K8ac H4K12ac, binder concentration: 1:2,000 dilution.
Setting [19] is: peptide region: H4 1-13, peptide modifications: H4K8ac H4K12ac, binder concentration: 1:10,000 dilution.
Where [20] appears, read: peptide region: H4 1-13, peptide modifications: H4S1ph H4K5ac, binder concentration: 1:2,000 dilution.
Setting [21] is: peptide region: H4 1-13, peptide modifications: H4S1ph H4K5ac, binder concentration: 1:10,000 dilution.
Where [22] appears, read: peptide region: H4 1-13, peptide modifications: H4S1ph H4R3me2s, binder concentration: 1:2,000 dilution.
The mark [23] stands for this setting: peptide region: H4 1-13, peptide modifications: H4S1ph H4R3me2s, binder concentration: 1:10,000 dilution.

For the molecule KGLGKGGAKRHRK [H4 8-19 Kac G L G Kac G G A Kac R H R K], the “peptide microarray binding signal” value in assay [1] (peptide region: H4 8-19, peptide modifications: H4K8ac H4K12ac H4K16ac, binder concentration: 500 nM) was found to be 0.000476 ± 4.9e-06; in assay [2] (peptide region: H4 8-19, peptide modifications: H4K8ac H4K12ac H4K16ac, binder concentration: 100 nM), 7.09e-05 ± 1.5e-06; in assay [3] (setting [5]), 1.89e-05 ± 2.2e-07; in assay [4] (setting [5]), 3.02e-05 ± 3.4e-07.

As for KGLGKGGAKRHRK [H4 8-19 Kac G L G Kac G G A K R H R K], the “peptide microarray binding signal” value came to 0.000251 ± 1.2e-05 in assay [1] (peptide region: H4 8-19, peptide modifications: H4K8ac H4K12ac, binder concentration: 50 nM); 0.000143 ± 2.7e-06 in assay [1] (peptide region: H4 8-19, peptide modifications: H4K8ac H4K12ac, binder concentration: 500 nM); 0.00567 ± 0.0013 in assay [2] (peptide region: H4 8-19, peptide modifications: H4K8ac H4K12ac, binder concentration: 10 nM); 0.000496 in assay [2] (peptide region: H4 8-19, peptide modifications: H4K8ac H4K12ac, binder concentration: 100 nM); 0.000113 in assay [3] (setting [6]); 0.00165 ± 0.00042 in assay [3] (setting [7]). For the same molecule, the “peptide microarray binding signal” value in assay [4] (setting [6]) was found to be 6.04e-05 ± 6.8e-07; in assay [4] (setting [7]), 5.77e-05 ± 6.6e-07.

As to SGRGKGGKGLGKG [H4 1-13 S G R G Kac G G K G L G Kac G], the “peptide microarray binding signal” value in assay [1] (peptide region: H4 1-13, peptide modifications: H4K5ac H4K12ac, binder concentration: 50 nM) came out at 0.00552 ± 0.00053; in assay [1] (peptide region: H4 1-13, peptide modifications: H4K5ac H4K12ac, binder concentration: 500 nM) it was 0.0164 ± 0.0029; in assay [2] (peptide region: H4 1-13, peptide modifications: H4K5ac H4K12ac, binder concentration: 10 nM), 0.00352 ± 0.00063; in assay [2] (peptide region: H4 1-13, peptide modifications: H4K5ac H4K12ac, binder concentration: 100 nM), 0.00822 ± 0.0021; in assay [3] (setting [8]), 0.000547 ± 0.00012; in assay [3] (setting [9]), 0.00217 ± 0.00014. Further, the entries for the “peptide microarray binding signal” value in assay [4] (setting [8]) and in assay [4] (setting [9]) were 0.00131 ± 0.00038 and 0.00196 ± 8e-05, respectively.

SGRGKGGKGLGKG [H4 1-13 S G Rme2a G K G G K G L G K G]: the “peptide microarray binding signal” value in assay [1] (peptide region: H4 1-13, peptide modifications: H4R3me2a, binder concentration: 50 nM) came to 0.0021 ± 9.6e-06; in assay [1] (peptide region: H4 1-13, peptide modifications: H4R3me2a, binder concentration: 500 nM), 0.00305 ± 6.3e-05; in assay [2] (peptide region: H4 1-13, peptide modifications: H4R3me2a, binder concentration: 10 nM), 0.00269 ± 4e-05; in assay [2] (peptide region: H4 1-13, peptide modifications: H4R3me2a, binder concentration: 100 nM), 0.00404 ± 9.1e-05; in assay [3] (setting [10]), 0.000227 ± 4.2e-06; in assay [3] (setting [11]) it was 0.000856 ± 2.3e-05. Moreover, the “peptide microarray binding signal” value in assay [4] (setting [10]) was 1.51e-05 ± 1.7e-07; in assay [4] (setting [11]), 0.000577 ± 1.2e-05.

As for SGRGKGGKGLGKG [H4 1-13 Sph G R G K G G Kac G L G K G], the “peptide microarray binding signal” value in assay [1] (peptide region: H4 1-13, peptide modifications: H4S1ph H4K8ac, binder concentration: 50 nM) is 0.00445 ± 0.00043; in assay [1] (peptide region: H4 1-13, peptide modifications: H4S1ph H4K8ac, binder concentration: 500 nM), 0.0149 ± 0.0018; in assay [2] (peptide region: H4 1-13, peptide modifications: H4S1ph H4K8ac, binder concentration: 10 nM), 0.00251 ± 3.8e-05; in assay [2] (peptide region: H4 1-13, peptide modifications: H4S1ph H4K8ac, binder concentration: 100 nM), 0.00503 ± 0.00084; in assay [3] (setting [12]) it was 0.000359 ± 1.8e-05; in assay [3] (setting [13]), 0.000742 ± 1.3e-05. Also, the “peptide microarray binding signal” value worked out at 0.000332 ± 6.7e-06 in assay [4] (setting [12]) and 0.000577 ± 6.2e-06 in assay [4] (setting [13]).

Regarding SGRGKGGKGLGKG [H4 1-13 Sph G Rme2a G K G G K G L G K G], the “peptide microarray binding signal” value in assay [1] (peptide region: H4 1-13, peptide modifications: H4S1ph H4R3me2a, binder concentration: 50 nM) stood at 0.00605 ± 0.001; in assay [1] (peptide region: H4 1-13, peptide modifications: H4S1ph H4R3me2a, binder concentration: 500 nM), 0.0165 ± 0.0018; in assay [2] (peptide region: H4 1-13, peptide modifications: H4S1ph H4R3me2a, binder concentration: 10 nM) it was 0.00334 ± 4.8e-05; in assay [2] (peptide region: H4 1-13, peptide modifications: H4S1ph H4R3me2a, binder concentration: 100 nM) it was 0.00794 ± 0.0014; in assay [3] (setting [14]) it was 0.00225 ± 0.00023; in assay [3] (setting [15]), 0.00194 ± 6.3e-05. The “peptide microarray binding signal” value in assay [4] (setting [14]) is 0.000982 ± 4.2e-05; in assay [4] (setting [15]), 0.00104 ± 1.1e-05.

For SGRGKGGKGLGKG [H4 1-13 S G R G K G G Kac G L G K G], the “peptide microarray binding signal” value came out at 0.00248 ± 2.9e-05 in assay [1] (peptide region: H4 1-13, peptide modifications: H4K8ac, binder concentration: 50 nM); 0.00481 ± 8.5e-05 in assay [1] (peptide region: H4 1-13, peptide modifications: H4K8ac, binder concentration: 500 nM); 0.002626 ± 1.5e-05 in assay [2] (peptide region: H4 1-13, peptide modifications: H4K8ac, binder concentration: 10 nM); 0.00546 ± 0.00011 in assay [2] (peptide region: H4 1-13, peptide modifications: H4K8ac, binder concentration: 100 nM); 0.000434 ± 1.2e-05 in assay [3] (setting [16]); 0.000628 ± 6.7e-06 in assay [3] (setting [17]). The “peptide microarray binding signal” value in assay [4] (setting [16]) amounted to 9.06e-05 ± 3.5e-06; in assay [4] (setting [17]), 0.000346 ± 3.8e-06.

Turning to SGRGKGGKGLGKG [H4 1-13 S G R G K G G Kac G L G Kac G], the “peptide microarray binding signal” value was found to be 0.00188 ± 7.5e-05 in assay [1] (peptide region: H4 1-13, peptide modifications: H4K8ac H4K12ac, binder concentration: 50 nM); 0.00533 ± 0.00034 in assay [1] (peptide region: H4 1-13, peptide modifications: H4K8ac H4K12ac, binder concentration: 500 nM); 0.00179 ± 0.0001 in assay [2] (peptide region: H4 1-13, peptide modifications: H4K8ac H4K12ac, binder concentration: 10 nM); 0.00255 ± 6.4e-05 in assay [2] (peptide region: H4 1-13, peptide modifications: H4K8ac H4K12ac, binder concentration: 100 nM); 0.00017 ± 6.4e-06 in assay [3] (setting [18]); 0.000799 ± 1.7e-05 in assay [3] (setting [19]). Besides, the figures for the “peptide microarray binding signal” value in assay [4] (setting [18]) and in assay [4] (setting [19]) were 0.000438 ± 8.5e-06 and 0.000577 ± 1.2e-05, respectively.

In the case of SGRGKGGKGLGKG [H4 1-13 Sph G R G Kac G G K G L G K G], the “peptide microarray binding signal” value in assay [1] (peptide region: H4 1-13, peptide modifications: H4S1ph H4K5ac, binder concentration: 50 nM) was determined as 0.00348 ± 3.8e-05; in assay [1] (peptide region: H4 1-13, peptide modifications: H4S1ph H4K5ac, binder concentration: 500 nM), 0.0117 ± 0.00091; in assay [2] (peptide region: H4 1-13, peptide modifications: H4S1ph H4K5ac, binder concentration: 10 nM), 0.001373 ± 8.3e-06; in assay [2] (peptide region: H4 1-13, peptide modifications: H4S1ph H4K5ac, binder concentration: 100 nM), 0.00269 ± 6.7e-05; in assay [3] (setting [20]) it was 0.000208 ± 2.2e-06; in assay [3] (setting [21]) it was 0.000856 ± 8.9e-06. For the same molecule, the “peptide microarray binding signal” value in assay [4] (setting [20]) was 0.000362 ± 6.3e-06; in assay [4] (setting [21]), 0.000692 ± 7.3e-06.

Regarding SGRGKGGKGLGKG [H4 1-13 Sph G Rme2s G K G G K G L G K G], the “peptide microarray binding signal” value came out at 0.0052 ± 0.0008 in assay [1] (peptide region: H4 1-13, peptide modifications: H4S1ph H4R3me2s, binder concentration: 50 nM); 0.00852 ± 0.00024 in assay [1] (peptide region: H4 1-13, peptide modifications: H4S1ph H4R3me2s, binder concentration: 500 nM); 0.00346 ± 0.00014 in assay [2] (peptide region: H4 1-13, peptide modifications: H4S1ph H4R3me2s, binder concentration: 10 nM); 0.00865 ± 0.00015 in assay [2] (peptide region: H4 1-13, peptide modifications: H4S1ph H4R3me2s, binder concentration: 100 nM); 0.00119 ± 0.0001 in assay [3] (setting [22]); 0.0012 ± 1.2e-05 in assay [3] (setting [23]). Also, the results for the “peptide microarray binding signal” value in assay [4] (setting [22]) and in assay [4] (setting [23]) were 0.000408 ± 1.8e-05 and 0.000923 ± 9.6e-06, respectively.
